Results taken from PubChem BioAssay AID651965 (National Center for Advancing Translational Sciences (NCATS), 2013).
Screen size: about 340,000 compounds; about 6,400 (1.9%) were called active. Another 4% or so got no clear call; they are omitted. Calls come from the whole dose curve; as a rule, active = well fitted falling curve with a large enough effect; inconclusive = small, poorly fitted or top-dose-only effect; inactive = no such curve, though single readings can be large or run the other way. Only a selection was taken, and actives are over-represented in it overall.

Molecular target: ATP-dependent Clp protease proteolytic subunit (Bacillus subtilis (strain 168)) (UniProt P80244)
Assay: qHTS Assay for Activators of ClpP; note: the source files actives as falling curves though it sought activators and does not explain the sign; nearly all actives have a fitted effect of over 65% in size
Conditions: purified B. subtilis ClpP, FRET peptide cleavage, 20 min; series mostly up to 57.5 µM; activity change, negative = active: at the top concentration
Outline: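 FRET quenching reversal measured ClpP activation: 10 microg/mL B. subtilis ClpP at pH 8 with the FRET-FV decapeptide, read at 430 nm after 320 nm excitation. The 20-min minus 0-min signal was scaled between DMSO/no-enzyme wells and ADEP (5.8 microM final).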
Potency is the fitted concentration of half-maximal effect.

Sequence of ATP-dependent Clp protease proteolytic subunit (Bacillus subtilis (strain 168)) (P80244 whole entry, looked up): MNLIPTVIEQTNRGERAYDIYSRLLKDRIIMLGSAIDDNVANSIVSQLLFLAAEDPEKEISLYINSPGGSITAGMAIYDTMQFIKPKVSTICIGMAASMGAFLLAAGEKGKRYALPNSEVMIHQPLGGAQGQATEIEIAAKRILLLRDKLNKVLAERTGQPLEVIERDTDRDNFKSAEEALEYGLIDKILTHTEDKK

Activity change, negative = active, inactive:
CCOC(=O)c1ccc(NC(=O)CNC(=O)c2ccco2)cc1 -5.64%, CCc1cccc(CC)c1NC(=S)Nc1ccc2cn[nH]c2c1 -18.4%, O=c1c2[nH]c3ccc(Cl)cc3c2ncn1Cc1ccccn1 -14.7%, COc1cccc2c(=O)n(CC(=O)N3CCCCCC3)ccc12 4.01%, CC1(C(=O)NS(=O)(=O)c2cccc(OC(F)F)c2)CCN1C(=O)C1CC1 (configuration not stated) 1.45%, Clc1cccc[n+]1CCCC[n+]1ccccc1Cl -3.17%, CC1=C(C(=O)N(C(C)C)C(C)C)CC(CC(=O)NCCCCc2ccccc2)C(=O)N1CCC1=CCCCC1 (configuration not stated) -0.51%, COc1ccc(N2c3ccccc3CN(Cc3ccccc3)[C@@H](C)[C@H]2Cc2ccc(-c3ccccc3)cc2)cc1 -15.5%, CCCCCCCCN1C(=O)[C@H](CC(=O)NCC23CC4CC(CC(C4)C2)C3)C[C@@]2(C(=O)OC)CCCCC=C12 -1.46%, OCCc1ccc(NCCc2ccco2)cc1 -2.59%, O=C(COc1ccccc1C(=O)Nc1ccccc1)Nc1cccc(F)c1 -3.07%, Cc1[nH]c2ccccc2c1C(=O)CN1CCCC(C)C1 (configuration not stated) 0.916%, Cc1ccc(-c2cnc(C(O)c3cccc(C)c3C)[nH]2)cc1 (configuration not stated) -0.238%, CCOC(=O)c1c(C)c(C(=O)NCCc2ccc(S(N)(=O)=O)cc2)c(C)n1CC -24.6%, CCN1C(=O)[C@H]2[C@@H](c3ccccc3)N[C@]3(CCCN(Cc4ccc(C)cc4)C3=O)[C@H]2C1=O 0.813%, O=C(Nc1ccc([N+](=O)[O-])cc1)c1cnn2c1NC(=C1CC1)C=C2C(F)F 1.47%, CCCCNC(=O)c1nc(C2CCN(S(=O)(=O)c3ccc(F)c(F)c3)CC2)oc1-c1cccc(C(F)(F)F)c1 -16.5%, CC(C)C(=O)N1CCC2(CC1)Oc1ccc(F)cc1C(=O)C21CC(c2ccccc2)=NO1 (configuration not stated) -6.58%, COc1ccc(S(=O)(=O)N(C)C[C@H]2OCc3cnnn3CCCC(=O)N([C@H](C)CO)C[C@H]2C)cc1 -2.95%, CCCC(=O)N1CCC1(C)C(=O)Nc1ccc(-n2cncn2)cc1 (configuration not stated) -3.69%, CC(C)OC(=O)C(C#N)c1nc2ccccc2nc1N1CCN(Cc2ccccc2)CC1 (configuration not stated) -3.63%, CC1(C(=O)NS(=O)(=O)c2cccc(F)c2)CCN1C(=O)Cc1cc(F)ccc1F (configuration not stated) 0.531%, COc1ccc(S(=O)(=O)N2CCCCC2c2cc(C(=O)NCc3ccc(F)cc3)no2)cc1 (configuration not stated) 0.0963%, CC(=O)Nc1ccc(S(=O)(=O)N2CCN(c3ccccc3)CC2)cc1 0.606%, Cc1nn(-c2nc(-c3ccccc3)cc(C(F)(F)F)n2)c(C)c1Cl -2.43%, Cc1ccc(C)c(C(O)c2ncc(-c3cccc4ccccc34)[nH]2)c1 (configuration not stated) 4.92%, Cc1ccc2c(c1)c1ncn(Cc3ccc(F)cc3)c(=O)c1n2C 3.72%, COc1ccc2nc(SCc3ccccc3)nc(C)c2c1 0.798%, COc1cc(C=C(OC(C)=O)c2ccc3c(c2)OCO3)cc(OC)c1OC -17.1%, Cc1nn(-c2ncc(C(F)(F)F)cc2Cl)c(=O)n1-c1ccccc1 -3.4%, CN(C)S(=O)(=O)c1cccc(NC(=O)COC(=O)C2(c3ccccc3F)CCCC2)c1 0.268%, O=C(Nc1ccccc1C(F)(F)F)c1nc(S(=O)(=O)Cc2ccccc2F)ncc1Cl 5.4%, CN(C)CCCn1c(N)c(C#N)c2nc(C#N)c(C#N)nc21 -15.7%, CCCc1nc2ccccc2c(=O)n1NC(=O)c1c(O)c2ccccc2[nH]c1=O -15.9%, CCCCN(C=O)c1c(CC)nc2c(OCc3ccccc3C(=O)OC)cccn12 -0.714%, COC(=O)c1sccc1NC(=O)CCC1CCCC1 -1.1%, CC(=O)OCC(C)n1c(=O)c2ccccc2n1C(C)=O (configuration not stated) 7.13%, Nc1ccccc1-c1nc2ccncc2[nH]1 3.69%, CC(c1ccco1)N(C(=O)c1ccc(S(=O)(=O)N2CCCCC2)cc1)c1ccccn1 (configuration not stated) -0.1%, CCN1CCN(C(=O)Cn2nc(C)n3c(cc4c(OC)cccc43)c2=O)CC1 3.98%, O=C(NCc1ccccn1)[C@@H]1CCCN1C(=O)[C@@H]1CCCN1C(=O)c1ccccc1 2.16%, CCC(C)(C)NC(=O)C(c1ccc(O)cc1)N(C(=O)Cn1nnc2ccccc21)c1ccc(NC(C)=O)cc1 (configuration not stated) -0.392%, CCN(Cc1ccccc1)C(=O)c1cn(-c2cccc(OC)c2)c(=O)c2ccccc12 -15%, C(=Nc1ccc(/C=C/c2ccnc3ccccc23)cc1)c1cc2c3c(c1)CCCN3CCC2 -19.7%, c1ccc(Cc2c(-c3ccco3)nc3c4ccccc4ccn23)cc1 4.55%, Cc1cccc(C(=O)NC(=S)N2CCN(c3ccc([N+](=O)[O-])cc3)CC2)c1 0.049%, CC(C)(C)C1CCC(NC(=O)c2cnn3c2NC(=C2CC2)C=C3C(F)F)CC1 (configuration not stated) -13.2%, Cc1nc(C(=O)NCc2ccccc2)sc1C1(C)CC(c2cccnc2)=NO1 (configuration not stated) -0.0404%, COc1ccc(-c2nc3cc(C)ccn3c2NC2CCCCC2)cc1SC1CCCCC1 3.39%, Cc1cc(Br)cn2c(Cc3ccccc3C(F)(F)F)c(-c3ccc(Cl)cc3)nc12 -2.87%

Potency, active:
CCOc1ccc2[nH]c(=O)c(CN(CCCO)C(C)=O)cc2c1 28.2 µM, CC(C)(C)NC(=O)COc1ccc(CNc2ccc3[nH]c(=O)[nH]c3c2)cc1 22.4 µM, O=C(COC(=O)CCCN1C(=O)c2cccc3cccc(c23)C1=O)NC1CCS(=O)(=O)C1 (configuration not stated) 31.6 µM, CCOc1cc(-c2nc3cc(C)ccn3c2NCC2CCCO2)ccc1O (configuration not stated) 28.2 µM, Cc1cc(=O)oc2ccc(OCC(=O)O)cc12 31.6 µM, CCOC(=O)NN1C(=O)c2ccccc2NC1c1ccccc1O (configuration not stated) 25.1 µM, O=C(CCC1CCCN(C(=O)c2ccc(F)c(F)c2)C1)N1CCN(c2ccccn2)CC1 (configuration not stated) 17.8 µM, COc1cccc2c(C)c(C(=O)O)[nH]c12 25.1 µM, COCCn1c(=O)[nH]c2cc(C(=O)NCc3cccnc3)ccc2c1=O 28.2 µM, O=C(O)c1ccc(CSc2nc3cccnc3n2Cc2cccc(F)c2)cc1 31.6 µM, Cc1c(C)n(Cc2ccc(Cl)cc2)c2ccc(C(=O)NCCc3ccc(S(N)(=O)=O)cc3)cc12 14.1 µM, Cc1cc(NC(=O)CN2CCCC(C)C2)n(-c2nc3ccccc3s2)n1 (configuration not stated) 17.8 µM
